DT40 TDP1 CPT – DT40-hTDP1 cell growth loss with CPT; AID 686979; actives 12% (n = 420,000); chicken DT40 Tdp1-/-;hTDP1 cells + 20 nM CPT, ATP luminescence, 48 h; Potency, µM (doses to about 46.2 µM), hits mostly inhibitors; note: nearly all actives have a fitted effect of over 55% in size
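Chicken DT40 Tdp1-/- cells stably complemented with human TDP1 were seeded at 400 cells/well in medium containing 20 nM camptothecin, exposed to pin-transferred compounds, and grown at 37 °C for at least 48 hr. Viability was read as ATP luminescence.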
ClpP mod – qHTS Assay for Activators of ClpP; AID 651965, 2013; purified B. subtilis ClpP, FRET peptide cleavage, 20 min; Potency, µM (titrated, usually from 57.5 µM); actives 1.9% (n = 340,000); active = well fitted falling curve with a large enough effect; inconclusive = small, poorly fitted or top-dose-only effect; inactive = no such curve, though single readings can be large or run the other way; note: the source files actives as falling curves though it sought activators and does not explain the sign; nearly all actives have a fitted effect of over 65% in size
Target sequence (P80244 whole entry, looked up): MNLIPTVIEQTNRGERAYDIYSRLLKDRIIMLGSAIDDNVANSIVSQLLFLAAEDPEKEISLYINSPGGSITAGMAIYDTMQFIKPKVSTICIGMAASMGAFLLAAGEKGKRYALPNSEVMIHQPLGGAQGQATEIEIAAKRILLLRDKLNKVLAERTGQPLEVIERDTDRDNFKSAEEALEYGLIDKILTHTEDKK
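ClpP 10 microg/mL final, pH 8 Tris/KCl buffer with BSA, glycerol, Tween-20; compound pinned in; FRET-FV substrate; RT 20 min; Ex320/Em430; ΔFRET vs ADEP 5.8 microM, DMSO, no enzyme.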
TDP1 inh – TDP1 (human) enzyme inhibition; Q9NUW8; AID 485290; actives 0.28% (n = 350,000); recombinant TDP1, AlphaScreen DNA substrate cleavage; Potency, µM (titrated, usually from 130 µM), actives largely listed as inhibitors; note: nearly all actives have a fitted effect of over 40% in size
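Recombinant human Tdp1 (E. coli-expressed, 1 nM final) preincubated with compounds 15 min at room temperature, then 5'-biotin/3'-phosphotyrosine-FITC DNA substrate (15 nM final) added for 5 min. AlphaScreen beads (10 ug/ml final) added 10 min; cleavage lowers signal.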
TDP1 cell noCPT – qHTS for Inhibitors of human tyrosyl-DNA phosphodiesterase 1 (TDP1): qHTS in cells in absence of CPT; AID 686978, 2013; Potency, µM (highest dose often 46.2 µM), actives largely listed as inhibitors; actives 15% (n = 420,000); DT40 Tdp1-/- hTDP1 cells, no CPT, ATP luminescence, 48 h; note: nearly all actives have a fitted effect of over 55% in size
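Stably hTDP1-transfected Tdp1-null chicken DT40 cells were treated with library compounds minus camptothecin and grown for at least 48 hr at 37 °C, after which cellular ATP was quantified by luminescence.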
Hits are given with their value; [ ] = remark or other dose. A selection: hits, their analogues and other compounds. The true share with any hit is near 17%. Unless noted, calls come from the whole dose curve; as a rule, active = well fitted curve in the direction sought with a large enough effect; inconclusive = small, poorly fitted or top-dose-only effect, or another doubt; inactive = no such curve, though single readings can be large; an effect the other way counts as inactive or inconclusive.

`COc1ccc(OC)c(NC(=O)N2c3ccccc3Sc3ccccc32)c1` gave DT40 TDP1 CPT 18.4µM, ClpP mod inactive and TDP1 cell noCPT inconclusive.
CN(CCCNC(=O)c1cc2c(=O)n(C)c3ccccc3c2s1)Cc1ccccc1 was read as DT40 TDP1 CPT 4.6µM, ClpP mod inactive, TDP1 inh inactive and TDP1 cell noCPT 15µM.
`Cc1ccc(C)c(NS(=O)(=O)c2ccc3oc(=O)ccc3c2)c1` gave DT40 TDP1 CPT inactive, ClpP mod inactive, TDP1 inh inactive and TDP1 cell noCPT inconclusive.
`CC(=O)c1ccc(N2CCN(S(=O)(=O)c3ccc4c(c3)CC(C)N4C(=O)C3CCC3)CC2)cc1` (stereo not given) gave DT40 TDP1 CPT 7.3µM, ClpP mod inactive, TDP1 inh inactive and TDP1 cell noCPT 5.8µM.
`C=NCc1cc2c(OC[C@@H](O)CNC(C)(C)C)cccc2[nH]1` gave DT40 TDP1 CPT inactive, TDP1 inh inactive and TDP1 cell noCPT inactive.
For O=C(Nc1ccccc1-c1nnn(CC(=O)N2CCOCC2)n1)c1ccc(F)cc1 the results were DT40 TDP1 CPT inactive, TDP1 inh inactive and TDP1 cell noCPT inactive.
For CSc1ccc(CNc2cccc3ccccc23)cc1 the results were DT40 TDP1 CPT inactive, ClpP mod 28.2µM, TDP1 inh inactive and TDP1 cell noCPT inactive.
`O=C(COC(=O)c1ccc(O)cc1)Nc1ccc(N2CCCCC2)cc1` gave DT40 TDP1 CPT inconclusive, ClpP mod inactive, TDP1 inh inactive and TDP1 cell noCPT 21µM.
Screening Cc1ccc(NC(=O)NCCOCCn2c(=O)oc3ccccc32)c(C)c1 returned DT40 TDP1 CPT 4.61µM, ClpP mod inactive, TDP1 inh inactive and TDP1 cell noCPT 5.8µM.
Screening CCOC(=O)c1cc2c(=O)n3ccccc3nc2n(Cc2ccccc2)c1=N returned DT40 TDP1 CPT inconclusive, ClpP mod 16µM, TDP1 inh inactive and TDP1 cell noCPT inconclusive.
For COc1ccc2nc3oc(C(=O)NCc4ccccc4OC)cc3cc2c1 the results were DT40 TDP1 CPT inactive, ClpP mod inactive, TDP1 inh inactive and TDP1 cell noCPT inactive.
`CCc1ccc(OCC(=O)Nc2ccc(S(=O)(=O)N3CCOCC3)cc2)cc1` gave DT40 TDP1 CPT inactive, ClpP mod inactive, TDP1 inh inactive and TDP1 cell noCPT inactive.
COc1cc(C(=O)NCCCNc2nc3cc(C)cc(C)c3cc2C#N)cc(OC)c1OC was read as DT40 TDP1 CPT inconclusive, ClpP mod 25µM, TDP1 inh inactive and TDP1 cell noCPT inconclusive.
For O=C(/C=C/c1ccccc1Cl)NC1CCCCC1 the results were DT40 TDP1 CPT inactive, ClpP mod inactive and TDP1 cell noCPT inconclusive.
`CCOC(=O)C1=CCC(c2ccccc2Cl)N(S(=O)(=O)c2ccc(C)cc2)C1` (stereo not given) gave DT40 TDP1 CPT 14.6µM, ClpP mod inactive and TDP1 cell noCPT inconclusive.
Screening Cc1cc2nn(-c3cccc4ccccc34)nc2cc1NC(=O)c1cccs1 returned DT40 TDP1 CPT 23µM, ClpP mod 14µM, TDP1 inh inactive and TDP1 cell noCPT inactive.
`Cc1nc(SCc2cccc(F)c2)c2oc3ccccc3c2n1` gave DT40 TDP1 CPT inactive, ClpP mod inactive, TDP1 inh inactive and TDP1 cell noCPT inconclusive.
`COc1ccccc1-c1cc(C(=O)NC2CCCC2)no1` gave DT40 TDP1 CPT inactive, TDP1 inh inactive and TDP1 cell noCPT inconclusive.
Screening Cc1ccc(NC(=O)c2sc(N)nc2-c2ccccc2)cc1C returned DT40 TDP1 CPT inactive, TDP1 inh inactive and TDP1 cell noCPT inconclusive.
Screening COc1ccc(N2CCN(C(=O)Cn3cnc4nc5c(cc4c3=O)CCCC5)CC2)cc1 returned DT40 TDP1 CPT inactive, ClpP mod inactive, TDP1 inh inactive and TDP1 cell noCPT inactive.
Screening COc1ccc(C2N=C(Nc3nc4ccccc4o3)NC3=C2C(=O)CC(C)(C)C3)cc1 (stereo not given) returned DT40 TDP1 CPT 6.31µM, ClpP mod inactive, TDP1 inh inactive and TDP1 cell noCPT 6.31µM.
`CC1CCc2c(nc3nc[nH]n3c2=O)C1` (stereo not given) gave DT40 TDP1 CPT inactive, ClpP mod inactive, TDP1 inh inactive and TDP1 cell noCPT inactive.

Screens: PubChem, National Center for Advancing Translational Sciences (NCATS)
